# Hits are enriched below; roughly 14% of the tested compounds scored in any of these assays.
# NS1 inh – qHTS Assay for Inhibitors of Influenza NS1 Protein Function. hit rate 0.4% among 270,000. Potency, µM (titrated, usually from 46.1 µM), for the others: at the top dose activity, positive = more growth; calls by dose curve; further: potency means the concentration at half of the fitted maximal effect; actives are rising curves; nearly all actives have a fitted effect of over 50% in size
#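 A cell-based growth assay was used: compounds that relieve NS1-induced slow growth of budding yeast raise OD600. Assay medium was yeast nitrogen base with ammonium sulphate and -URA supplement, pH 6.0, with 2% galactose.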
# Giardia FBPA inh – qHTS Assay for Inhibitors of Fructose-1,6-bisphosphate Aldolase from Giardia Lamblia; A8B2U2; hit rate 0.71% among 290,000; purified Giardia FBPA; Potency, µM (top dose mostly 59.6 µM), for the others: top-dose activity, negative = inhibition, actives largely listed as inhibitors; AID 2451, 2010; further: potency means the concentration at half of the fitted maximal effect; on the % scale 0 is the no-effect control and ±100 the full control effect; nearly all actives have a fitted effect of over 55% in size
#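 Giardia FBPA (40 nM reagent) was preincubated 10 min at RT with compound (up to 57.5 uM final), then substrate plus GAPDH/TPI/NAD/arsenate coupling system with diaphorase/resazurin was added; resorufin fluorescence (525/598 nm) was read after 20 min.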
# LmPK inhibitor – qHTS Assay for Inhibitors of Leishmania Mexicana Pyruvate Kinase (LmPK). purified LmPK, Kinase-Glo ATP luminescence, 1 h. hit rate 0.37% among 290,000. Potency, µM (highest dose often 57.5 µM), for inactives: top-dose activity change, negative = inhibition, actives largely listed as inhibitors. Q27686; further: potency means the concentration at half of the fitted maximal effect; on the % scale 0 is the no-effect control and ±100 the full control effect
# Target sequence (Q27686 whole entry, looked up): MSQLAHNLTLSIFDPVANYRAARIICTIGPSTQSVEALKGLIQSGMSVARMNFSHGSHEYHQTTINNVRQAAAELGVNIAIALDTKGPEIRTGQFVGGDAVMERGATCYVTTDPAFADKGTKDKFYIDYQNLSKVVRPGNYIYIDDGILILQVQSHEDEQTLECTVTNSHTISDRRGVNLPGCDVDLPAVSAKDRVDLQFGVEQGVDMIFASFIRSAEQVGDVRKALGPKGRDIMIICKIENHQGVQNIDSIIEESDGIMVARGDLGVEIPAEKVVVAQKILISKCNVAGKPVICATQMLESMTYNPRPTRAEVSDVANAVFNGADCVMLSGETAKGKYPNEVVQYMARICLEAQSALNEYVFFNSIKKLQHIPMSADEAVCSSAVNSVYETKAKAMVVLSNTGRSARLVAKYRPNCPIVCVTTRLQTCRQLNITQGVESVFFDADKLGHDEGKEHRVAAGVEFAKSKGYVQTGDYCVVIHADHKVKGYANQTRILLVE
#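 Purified LmPK (0.1 nM) with 0.5 mM PEP and 0.1 mM ADP in imidazole buffer pH 7.2 with MgCl2/KCl, 1 h at room temperature. ATP formed was read by luciferase luminescence and normalized to no-enzyme and uninhibited controls.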
# Shiga inhibitor – A qHTS for Small Molecule Inhibitors of Shiga Toxin; Vero cells, Shiga toxin protein synthesis inhibition reporter; inhibition, % at 38.7 µM; hit rate 9.2% among 290,000; in the data active means inhibition mostly above about 28%, no sharp cut-off; inactive means mostly below about 43%; further: 0% is about no effect
# Cycloheximide cs – Cycloheximide Counterscreen for Small Molecule Inhibitors of Shiga Toxin | max response, % | hit rate 12% among 300,000 | cell reporter, cycloheximide protein synthesis inhibition counterscreen; in the data active means max response mostly above about 13%, no sharp cut-off; inactive means mostly below about 14%; further: read at 38.3 µM for the half of the compounds with a filed dose; 0% is about no effect
# Numbers without * were called inactive; i = inactive; u = inconclusive; x = no result shown; [ ] = another dose, or the depositor's remark. Unless noted, the call rests on the fitted dose curve; in most records, active means well fitted curve in the direction sought with a large enough effect; inconclusive means small, poorly fitted or top-dose-only effect, or another doubt; inactive means no such curve, though single readings can be large; an effect the other way counts as inactive or inconclusive.
SMILES,NS1 inh,Giardia FBPA inh,LmPK inhibitor,Shiga inhibitor,Cycloheximide cs
CC(=O)N(C)Cc1ccc(C(=O)CCl)cc1,x,-19.4%,-6.3%,42.4,26.2*
O=[N+]([O-])c1ccc(S(=O)(=O)NCCS(=O)(=O)N2CCN(c3ccccc3)CC2)cc1,6.4%,-6.8%,-1.7%,-8.7,8.4
O=C1NC(=S)N/C1=C/C=C/c1ccccc1,x,-1.2%,2.1%,35.2,42.7*
Cn1cnc2c(N/N=C/c3cccs3)ncnc21,1.7%,-10.0%,u,37.9*,30.9*
Cc1ccccc1C(=O)Nc1ccc2nc3n(c(=O)c2c1)CCCC3,-1.3%,1.0%,10.6%,6.7,12.0
NS(=O)(=O)c1cccc(NC(=O)CSc2ccccn2)c1,4.8%,-1.1%,2.2%,51.1,28.5*
CCCC(C)NC(=S)NC(=O)c1cc(S(=O)(=O)N2CCOCC2)ccc1C (configuration not stated),6.7%,u,0.1%,23.1,-3.7
Cc1ccc(CNC(=O)c2ccc(-n3cccc3)cc2)cc1,x,4.9%,-0.4%,6.6,9.2
CCOC(=O)Cc1csc(NC(=O)c2cc3ccccc3o2)n1,x,-1.2%,-22.4%,53.6*,23.2*
Cc1cc(C(=O)NC2=NCCS2)cs1,10.6%,4.7%,-6.8%,66.2*,40.6*
O=C(O)c1ccc([N+](=O)[O-])c(P(=O)(O)O)c1,-2.0%,x,x,x,x
CCOc1ccccc1N1CCN(C(=O)c2ccccc2)CC1,-6.6%,-4.0%,-1.7%,-5.0,0.7
CCN(C(=O)c1cc2ccccc2oc1=O)c1ccccc1,-9.4%,-3.4%,-7.4%,42.1,24.3*
Cc1cc(C)c2c(N)c(C(=O)N/N=C/c3cccnc3)sc2n1,-9.8%,0.0%,3.5%,43.3,42.7*
O=C(CCc1nnc(-c2ccc(-c3ccccc3)cc2)o1)N1CCCCC1,8.3%,9.1%,3.4%,68.5*,48.9*
COc1ccc(CCNC(=O)c2cc(S(=O)(=O)N3CCCCC3)c[nH]2)cc1OC,-4.8%,-6.7%,0.1%,-2.5,-3.6
COc1ccc2nc(SCC(=O)N3CCCCCC3)c(C#N)cc2c1,-21.8%,-27.8%,-0.7%,86.9*,14.6*
COc1ccccc1NS(=O)(=O)c1cccc(C(=O)OCc2nc3ccccc3s2)c1,5.9%,0.9%,-0.2%,75.5*,49.2*
Cc1ccc(S(=O)(=O)NC2CC(C)(C)NC(C)(C)C2)cc1C,7.6%,5.8%,-3.2%,1.6,-1.8
COCCCNC(=O)/C=C/c1cccc(Cl)c1,-1.1%,3.3%,-3.6%,29.7,21.2*
CCCn1c(C)nc2c(NCCN(C)C)nc(C)nc21,x,4.1%,x,x,x
COc1cccc(C(=O)Nc2ccc3[nH]ncc3c2)c1,0.5%,-2.7%,-2.7%,23.3,24.3*
CC(=O)Nc1cccc(Oc2ccc(-c3noc(C)n3)cc2)c1,-88.4%,-8.8%,-5.8%,79.3*,44.1*
O=C(O)[C@H]1[C@H](C(=O)O)[C@H](C(=O)O)C[C@@H]1C(=O)O,-1.8%,x,x,x,x
O=C(Nc1ccc(C(=O)OC2CCCCC2)cc1)c1ccncc1,-14.2%,-1.0%,2.5%,7.0,11.6
COc1cccc(NC(=O)C(=O)N2CCOCC2)c1,10.0%,3.4%,u,49.6*,40.5*
Fc1c(F)c(F)c(/C=N/NC(=S)Nc2cccnc2)c(F)c1F,7.7%,2.4%,0.0%,-10.8,-1.9
CCc1cccc(NC(=O)CN(c2ccc(C)cc2)S(=O)(=O)c2c(C)noc2C)c1,6.1%,-15.0%,0.8%,-10.4,-5.2
CCOC(=O)CN(C(=O)c1snc(C(N)=O)c1N)C(C(=O)NC1CCCCC1)c1ccc(F)cc1 (configuration not stated),5.8%,1.5%,-0.8%,-3.6,-2.8
O=C(c1ccccc1)c1ccc(COC(=O)c2cnccn2)cc1,-9.9%,8.2%,-12.8%,-4.6,-0.9

# Screening results deposited in PubChem by National Center for Advancing Translational Sciences (NCATS).
